Measurements as given in PubChem BioAssay (NCI).
The panel holds about 83,000 compounds, 20% with a hit somewhere; the sample as a whole holds those more often.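 The endpoint reported here, percent growth, reads 100 for growth as untreated, 0 for no net growth and -100 for all cells dead.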 Values without a mark were called inactive. Active and inactive are the calls of the source. How the source made its calls: active means growth percent below 10; inactive means the rest.

Assays:
Assay in all cases: NCI-60 one-dose screen, 48 h (100 = growth as untreated, 0 = no growth, -100 = all killed)
Settings in all cases: 10 µM unless noted
[1] = system: HCT-15 colon
[2] = system: HT29 colon
[3] = system: SNB-75 CNS
[4] = system: SNB-19 CNS
[5] = system: U251 CNS
[6] = system: PC-3 prostate
[7] = system: UACC-62 melanoma
[8] = system: LOX IMVI melanoma
[9] = system: SK-MEL-28 melanoma
[10] = system: SK-MEL-5 melanoma

SMILES | growth [1] | growth [2] | growth [3] | growth [4] | growth [5] | growth [6] | growth [7] | growth [8] | growth [9] | growth [10]
CCCCCN(CCCCC)CCCNc1c2c(nc3ccc(Cl)cc13)CCCC2 | 32.5% | 1.62% (active) | 47.9% | 60.8% | 35% | 41.7% | 51% | 14% | 71.2% | –
O=C1c2cccc(NCCN=Cc3ccccc3O)c2C(=O)c2c(NCCN=Cc3ccccc3O)cccc21 | 38.7% | -4.87% (active) | 29.3% | 14.3% | 7.41% (active) | 10.2% | 81.5% | -3.1% (active) | 50.2% | –
COc1ccc(C(=O)COc2cccc(/C=C3\COc4ccc5ccccc5c4C3=O)c2)cc1 | 88.6% | 60.8% | -6.64% (active) | 66.9% | 68.3% | – | 74.5% | 57.6% | 106% | 67.6%
Cn1c(=O)c2[nH]c(=S)n(Cc3ccccc3)c2n(C)c1=O | 102% | 111% | 84.9% | 99.1% | 110% | 98.2% | 91.8% | 88.1% | 122% | –
COC(=O)[C@H]1[C@H]2C[C@@H]3c4[nH]c5cc(OC)ccc5c4CCN3C[C@H]2C[C@@H](OC(=O)/C=C/c2cc(OC)c(OC)c(OC)c2)[C@@H]1OC | 39.9% | -66.1% (active) | 47.2% | 49.9% | 17.4% | 44.6% | 87.4% | 26.8% | 109% | –
FC(F)(F)c1ccc(-c2cnc(-c3nn[nH]n3)nc2NC2CCCCCC2)cc1 | 38.7% [50 µM] | 66.8% [50 µM] | 93.7% [50 µM] | 41.3% [50 µM] | 33.8% [50 µM] | 28.5% [50 µM] | 41.6% [50 µM] | 41.6% [50 µM] | 74.1% [50 µM] | –
CCCCCCCSc1ncnc2[nH]ncc12 | 60.8% | 89.3% | 59.3% | 80.9% | 38.3% | – | 76.6% | 65.9% | 106% | 92.4%
COc1cnc2c(c1)C(=O)c1c-2n(CCCN2CCCC2)c(=O)c2cc(F)ccc12 | -18.9% (active) | -31.2% (active) | -18.9% (active) | 19.7% | -19% (active) | 9.68% (active) | -27.8% (active) | -69.7% (active) | 27.4% | –
C/C(=C\CCc1ccoc1)CC/C=C(\C)CCCN1CCOCC1 | 23.8% | 22.7% | 60.9% | 67.5% | 44.3% | 55.9% | 62.5% | – | 80.4% | 15.6%
C/C=C(/C(=C/C)c1ccc(O)cc1)c1ccc(O)cc1 | 31.7% | 38.6% | 9.32% (active) | 34.6% | 32.8% | – | 31.2% | 39.1% | 52.4% | 5.64% (active)
COc1cc(/C=N/NC(=O)c2ccc(C(F)(F)F)nc2Nc2cc(Cl)ccc2C)cc(OC)c1OC | 104% | 127% | 96% | 75.4% | 87.4% | 66.8% | 85% | 102% | 99.5% | –
O=C(c1ccccc1)C(CN1CCCCC1)c1ccccc1 (stereo not given) | -22% (active) | -13.4% (active) | 63.4% | 78.5% | 15.9% | 49.8% | 25.8% | -94.9% (active) | 58.8% | –
CCCCCc1c(C)[nH]c(/C=C2\N=C(c3ccc[nH]3)C=C2Oc2ccccc2)c1C | -99.5% [100 µM] (active) | -56.9% [100 µM] (active) | -62.1% [100 µM] (active) | -95.2% [100 µM] (active) | -99.6% [100 µM] (active) | -21.6% [100 µM] (active) | -92.3% [100 µM] (active) | -90% [100 µM] (active) | -95.1% [100 µM] (active) | –
CCSc1ncc(Br)c(Sc2nc(N)nc3nc[nH]c23)n1 | 68.5% | 62.3% | 60.2% | 121% | 89.5% | – | 19.3% | 19.5% | 152% | 74.6%
O=C(NC1CCS(=O)(=O)C1)c1ccc(C(=O)c2ccccc2)cc1 (stereo not given) | 101% | 106% | 90.9% | 97.9% | 90.1% | 101% | 95.6% | 95.6% | 89.2% | –
CCOc1cc(CCNS(=O)(=O)c2ccc(C)cc2)c(C(C)=O)cc1OCC | 83.3% [100 µM] | 79.7% [100 µM] | 93.3% [100 µM] | 87.3% [100 µM] | 86.4% [100 µM] | 33.5% [100 µM] | 59% [100 µM] | 87.1% [100 µM] | 108% [100 µM] | –
O=C1CSC(c2ccccc2Cl)N1c1nnc(Cn2nnc3ccccc32)o1 (stereo not given) | 74.8% | 81.2% | 81.6% | 83.3% | 77.6% | 68.9% | 63.8% | 85.9% | 92.8% | –
ICCC(c1ccccc1)(c1ccccc1)c1ccccc1 | 27.7% | 2.63% (active) | 50.3% | 65.3% | 23% | 49.4% | -35.3% (active) | 16.3% | -70% (active) | –
CCOC(=O)/C(=C/CC/C(C)=C/CC/C(C)=C/CCc1ccoc1)CC(=O)N1CCCCC1 | 69.2% | 55.5% | 82.6% | 36% | 66.6% | 28.7% | 23.8% | – | 36.8% | 9% (active)
CC(C)CC1NC(=O)C(CCCN)NC(=O)C(C(C)C)NC(=O)C2CCCN2C(=O)C(Cc2ccccc2)NC(=O)C(CC(C)C)NC(=O)C(CCCN)NC(=O)C(C(C)C)NC(=O)C2CCCN2C(=O)C(Cc2ccccc2)NC1=O (stereo not given) | 7.83% (active) | -51.7% (active) | -81.5% (active) | -83% (active) | -94.4% (active) | – | -75.3% (active) | -86.7% (active) | -72.1% (active) | -98.3% (active)
